# Reference: PubChem BioAssay (NCI)
# Values joined by “and” are separate entries in the source; they are usually repeats but may differ in a detail not shown here. Identical values can stand only once. The panel holds about 83,000 compounds, 20% with a hit somewhere; the sample as a whole holds those more often.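 Single-dose data. Exposure time 48 hours. Values below 10 considered active.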 Active and inactive are the calls of the source.
# Tested on: EKVX NSCLC
# Test: NCI-60 one-dose screen, 48 h (100 = growth as untreated, 0 = no growth, -100 = all killed)
# Details: 10 µM
# Experimental: Growth inhibition of the EKVX human Non-Small Cell Lung tumor cell line is measured as a screen for anti-cancer activity. Cells are grown in 96 well plates and exposed to the test compound for 48 hours. Compounds are tested at a single concentration, which is 10^-5 M for most compounds. The reported endpoint is percent growth (GI% or GIPRCNT), where numbers from 0 - 100% represent growth inhibition, and numbers from -100% - 0 represent cell death. For example, a value of 40 represents 60% growth inhibition. A value of 0 means no net growth occurred over the course of the experiment. A value of -40 indicates 40% of cells at the beginning of the experiment died by the end of the experiment. A value of -100 means all cells are dead at the end of the experiment.
# NCI-60 Human Tumor Cell Lines Screen was performed using the standard one-dose NCI protocol, which is described in more detail at https://dtp.cancer.gov/discovery_development/nci-60/default.htm.
# Compounds with GIPRCNT values below 10 were considered active. Activity score was based on GIPRCNT using the following formula: […]
# Score is 0 for GIPRCNT values of 100 or above, 50 for GIPRCNT values of 0, and 100 for GIPRCNT values of -100.
row,Compound,growth
1,S=C(SSC(=S)N1CCCCC1)N1CCCCC1,104% (inactive)

# Same assay, conditions: 10 µM unless noted
row,Compound,growth
1,CCOC(=O)C(NC(=O)C(Cc1ccc(N(CCCl)CCCl)cc1)NC(C)=O)C(C)C (stereo not drawn),97.6% (inactive)
2,Cc1ccc(C(=O)OC(C(=O)O)C(OC(=O)c2ccc(C)cc2)C(=O)O)cc1 (stereo not drawn) (tested in a mixture with another compound),32.7% (inactive)
3,CC[C@@]1(O)C[C@H](OC2CC(N(C)C)C(OC3CC(O)C(OC4CCC(=O)C(C)O4)C(C)O3)C(C)O2)c2c(cc3c(c2O)C(=O)c2c(O)ccc(O)c2C3=O)[C@H]1C(=O)OC (stereo partly drawn),17.6% (inactive)
4,C[C@]12CC[C@H](O)CC1=CC[C@@H]1[C@@H]2CC[C@]2(C)C(=O)CC[C@@H]12,85.7% (inactive)
5,CO[C@H](/C(C)=C/C=C/C(C)=C/c1coc(C)n1)[C@H](C)[C@H]1C[C@@H](O)[C@@]2(C)O[C@H]2/C=C/[C@@H](C)[C@@H]2C[C@@H](CC(=O)O2)C[C@H]2O[C@@H]2C(=O)O1,39.6% (inactive)
6,CCC(=O)OC1CCn2c1nc1c2C(=O)C(C)=C(N2CC2)C1=O (stereo not drawn),8.46% (active)
7,CC[n+]1c(-c2ccccc2)c2cc(N)ccc2c2ccc(N)cc21,1.88% (active)
8,COc1ccccc1/C=C(/C)[N+](=O)[O-],90.8% (inactive) and 98.4% (inactive)
9,CC[C@@]1(O)C[C@H](OC2CC(N(C)C)C(O)C(C)O2)c2c(O)c3c(c(O)c2[C@H]1OC1CC(N(C)C)C(O)C(C)O1)C(=O)c1cccc(O)c1C3=O (stereo partly drawn),4.27% (active)
10,COC1=C(C)C(=O)C2=C(C1=O)C(CO)N1C(C#N)C3CC4C(C1C2N1CCOC41)N3C (stereo not drawn),0.181% (active)
11,CC[C@](O)(C(=O)O)c1cc2n(c(=O)c1CO)Cc1cc3ccccc3nc1-2,10.2% (inactive)
12,CC(=O)O[C@H]1C[C@@H]2OC3C=C(C)CCC3(C)[C@@]1(C)[C@@]21CO1 (stereo partly drawn),-13.7% (active) and -15.6% (active)
13,C[C@H]1CCC/C=C/[C@@H]2C[C@H](O)C[C@H]2[C@H](O)/C=C/C(=O)O1,11.1% (inactive)
14,Cc1cc(N=Nc2ccccc2C)ccc1N,71.9% (inactive)
15,Cc1c(N)nc([C@H](CC(N)=O)NC[C@H](N)C(N)=O)nc1C(=O)N[C@H](C(=O)N[C@H](C)[C@@H](O)[C@H](C)C(=O)N[C@H](C(=O)NCCc1nc(-c2nc(C(=O)NCCC[S+](C)C)cs2)cs1)[C@@H](C)O)C(OC1OC(CO)C(O)C(O)C1OC1OC(CO)C(O)C(OC(N)=O)C1O)c1cnc[nH]1 (stereo partly drawn),103% [2.5 µM] (inactive)
16,COc1ccc(OC)c(/C=C/[N+](=O)[O-])c1,67.7% (inactive)
17,CC1=C2C(=O)[C@H]3[C@@H](CC=C4C[C@@H](O)CC[C@@]43C)[C@@H]2CC[C@]12O[C@@H]1C[C@H](C)CN[C@H]1[C@H]2C,94.3% (inactive)
18,COc1cccc2c1cc([N+](=O)[O-])c1c(C(=O)O)cc3c(c12)OCO3,84.3% (inactive) and 111% (inactive)
19,CN1CCN(c2ccc([N+](=O)[O-])c3no[n+]([O-])c23)CC1,-34.4% (active)
20,Oc1cccc2cccnc12,93% (inactive) and 110% (inactive) and 103% (inactive)
21,CCCCCCCCCCCC1CCCC(C)N1 (stereo not drawn),91.2% (inactive)
22,COC1CC(CC2CCC(C)C(C(C)C(=O)O)O2)OC2(OC(C)(C3CCC(C)(C4OC(C5OC(O)(CO)C(C)CC5C)CC4C)O3)CC2C)C1C (stereo not drawn),19.1% (inactive)
23,O=C1c2ccccc2C(=O)C(Cl)C1Cl (stereo not drawn),-79.6% (active)
24,CC1=C(CO)C2=C(C)C3(CC3)[C@@](C)(O)C(=O)C2=C1,0.643% (active)
25,CCC1(O)CC(OC2CC(N(C)C)C(OC3CC4OC5CC(=O)C(C)OC5OC4C(C)O3)C(C)O2)c2c(cc3c(c2O)C(=O)c2c(O)ccc(O)c2C3=O)C1C(=O)OC (stereo not drawn),1.67% (active)
26,CC[C@@]1(O)C(=O)OCc2c1cc1n(c2=O)Cc2cc3ccccc3nc2-1,13.5% (inactive)

# Same assay, conditions: 100 µM
row,Compound,growth
1,S=C(SSC(=S)N1CCCCC1)N1CCCCC1,-23.3% (active)
